{
  "source": "PubChem BioAssay (NCI)",
  "note": "Compounds without any hit were thinned out: in the full panel of roughly 83,000, 20% have a hit.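 Cell lines were cultured in 96-well plates, exposed to a single compound concentration, and assessed for percent growth 48 hours later.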 The source made the active and inactive calls. Rule for the calls: active = growth percent below 10; inactive = the rest.",
  "data": [
    {"test_system": "HL-60(TB) leukemia", "assay": "NCI-60 one-dose screen, 48 h (100 = growth as untreated, 0 = no growth, -100 = all killed)", "conditions": "10 µM unless noted", "values": [
      {"smiles": "O=Nc1c(-c2c(O)[nH]c3cc(Br)ccc23)[nH]c2ccccc12", "growth": "-51.3% (active)"},
      {"smiles": "CCN(CC)S(=O)(=O)c1ccc(S(=O)(=O)N2CCC[C@@H](C(=O)N3CCN(c4nc(C(C)C)no4)CC3)C2)cc1", "growth": "68.5% (inactive)"},
      {"smiles": "CCOC(=O)c1c(/N=C2\\SC(=O)/C(=C\\C(=O)OC)N2NC)sc2c1CCN(C(=O)OCC)C2", "growth": "108% (inactive)"},
      {"smiles": "CCOc1ccc(-n2nc(C(=O)Nc3ccccc3)nc2-c2cc(OC)c(OC)c(OC)c2)cc1", "growth": "32.9% (inactive)"},
      {"smiles": "Cc1ccc(Nc2oc(-c3ccccc3)nc2[P+](c2ccccc2)(c2ccccc2)c2ccccc2)cc1", "growth": "-32.5% (active)"},
      {"smiles": "O=c1oc2c(cc1-c1ccc([N+](=O)[O-])cc1)C(O)Oc1ccccc1-2", "note": "(stereo not given)", "growth": "71.9% (inactive)"},
      {"smiles": "COc1ccc(Nc2ncnc3c2c(SC)nn3-c2ccccc2)cc1", "growth": "90.5% (inactive)"},
      {"smiles": "COc1ccc(-c2nn(-c3ccccc3)cc2/C=C/C(=O)NNC(=O)Nc2ccc(C)cc2)cc1", "growth": "90.5% (inactive)"},
      {"smiles": "CCn1cc(C(=O)NN=C2CCCC2)c(=O)c2ccc(C)nc21", "growth": "98.8% (inactive)"},
      {"smiles": "COc1ccc2c(c1)C=CC(C#N)N2C(=O)c1ccccc1", "note": "(stereo not given)", "growth": "-24.7% (active)"},
      {"smiles": "CCOCC(=O)C(C#N)c1ccc(Cl)c(Cl)c1", "note": "(stereo not given)", "growth": "102% (inactive)"},
      {"smiles": "O=C1/C(=C\\c2cccn2Cc2ccccc2)c2ccccc2N1c1c(Cl)cccc1Cl", "growth": "71% (inactive)"},
      {"smiles": "c1ccc(-c2nnc(-c3c[nH]c4ncccc34)s2)cc1", "growth": "98.4% (inactive)"},
      {"smiles": "CC(=O)c1cnc(-c2ccccc2)nc1CBr", "growth": "41.5% (inactive)"},
      {"smiles": "O=C1NC(=C(Cl)Cl)/C(=N/S(=O)(=O)NCCc2c[nH]c3ccccc23)N1", "growth": "50.2% (inactive)"},
      {"smiles": "CC(=O)OC/C=C(/C)C[P+](c1ccccc1)(c1ccccc1)c1ccccc1", "growth": "44.9% (inactive)"},
      {"smiles": "COc1ccc(/C=c2/c(=O)[nH]c3nc4sc(C)c(C)c4c(=O)n23)cc1", "growth": "71.8% (inactive)"},
      {"smiles": "CCn1cc(C(=O)O)c(=O)c2cc(F)c(N3CCN(CC(=O)Nc4ccc(S(=O)(=O)Nc5nccc(C)n5)cc4)C(C)C3)c(F)c21", "note": "(stereo not given)", "growth": "115% (inactive)"},
      {"smiles": "CCCCCN1C=C/C(=C\\C(=O)N(C)c2ccc(Oc3ccccc3)cc2)c2ccccc21", "growth": "66.9% (inactive)"},
      {"smiles": "COC(=O)/C=C1\\Sc2cc(F)ccc2NC1=O", "growth": "97.7% (inactive)"},
      {"smiles": "COc1ccc(-c2cc(C(=O)Nc3ccc(C)cc3)nc3[nH]c(=O)sc23)cc1", "growth": "51.8% (inactive)"},
      {"smiles": "CS(=O)(=O)N1CCN(Cc2cc3nc(-c4cccc5[nH]ncc45)nc(N4CCOCC4)c3s2)CC1", "growth": "23.6% (inactive)"},
      {"smiles": "N#CCNc1ccc(C(=O)O)cc1", "growth": "99.2% (inactive)"},
      {"smiles": "COc1ccc(OC)c(/C=C/c2nnc(Nc3ccccc3)o2)c1", "growth": "75.7% (inactive)"},
      {"smiles": "COC(=O)c1nc(=S)[nH]c(C(=O)OC)c1C(=O)c1ccccn1", "growth": "97.9% (inactive)"},
      {"smiles": "Nc1ccc(S(=O)(=O)c2ccc(NO)cc2)cc1", "growth": "107% (inactive)"},
      {"smiles": "S=C(c1ccccc1)N1CCN(c2cccc(Cl)c2)CC1", "growth": "90.5% (inactive)"},
      {"smiles": "Cc1nc2sc(C(=O)Nc3ccc(Br)cc3)c(N)c2cc1C(O)c1ccccc1", "note": "(stereo not given)", "growth": "22.4% (inactive)"},
      {"smiles": "CC(=O)NNC(=S)N/C=C/c1c(C)ccc([N+](=O)[O-])c1[N+](=O)[O-]", "growth": "99.9% (inactive)"},
      {"smiles": "CCC([N+](=O)[O-])S(=O)(=O)c1ccc(C)cc1", "note": "(stereo not given)", "growth": "132% (inactive)"},
      {"smiles": "Cc1ccccc1NC(=O)c1sc2nc3c(cc2c1N)CCCC3", "growth": "11.8% (inactive)"},
      {"smiles": "C=C(C)[C@@H]1CC[C@]2(COCCCNCCCN)CC[C@]3(C)[C@H](CC[C@@H]4[C@@]5(C)CC[C@H](OCCCN)C(C)(C)[C@@H]5CC[C@]43C)[C@@H]12", "growth": "48.2% (inactive)"},
      {"smiles": "CCc1ccccc1-n1c(-c2ccc(OC)cc2)cc(-c2ccc(OC)cc2)c(C#N)c1=O", "growth": "121% (inactive)"},
      {"smiles": "CC(=O)Nc1ccc(C(=O)CCl)cc1", "growth": "-19.4% (active)"},
      {"smiles": "C=C1C(=O)O[C@H]2[C@H]1CC/C(COC(=O)NCCCCNC(=O)OC/C1=C/CC[C@@]3(C)O[C@H]3[C@H]3OC(=O)C(=C)[C@@H]3CC1)=C\\CC[C@@]1(C)O[C@@H]21", "growth": "-50.7% (active)"},
      {"smiles": "COc1cc(-c2nn(-c3ccc(C(=O)O)cc3)cc2C(=O)O)ccc1O", "growth": "46.1% (inactive)"},
      {"smiles": "COc1cc2c(-c3cc4c(cc3CNCCc3ccc5c(c3)OCO5)OCO4)cccc2c(OC)c1O", "growth": "71.3% (inactive)"},
      {"smiles": "COc1ccc(/C=C/C(=O)c2cccc(B(O)O)c2)cc1O", "growth": "4.3% (active)"},
      {"smiles": "CN1CCN(c2ccc(OC(F)(F)F)c(Nc3ncc4c(n3)-c3c(c(C(N)=O)nn3CCO)CC4)c2)CC1", "growth": "-20.5% (active)"},
      {"smiles": "O=C1NCCS(=O)(=O)/C1=C\\C=C\\c1cccc(C(F)(F)F)c1", "growth": "1.71% (active)"}
    ]}
  ]
}
